Reference: PubChem BioAssay AID1053126 (Broad Institute, 2014)
Potency and affinity values are given separately. A number with no mark means an inactive call.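 The calls were made as follows: active = cell killing with a fitted half-effect concentration at or below twice the top valid dose; inconclusive = flat curve with 30 to 70 percent drop, or poor fit; inactive = the rest.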

experiment: viability loss in HEK293T kidney cells – cell-based, ATP luminescence, cherry-pick, set 6, cytotoxicity control, dose response (AID 1053126); settings: CellTiter-Glo ATP luminescence, 72 h; series mostly up to 26 µM; activity change, negative = cytotoxicity: at the top concentration;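 also: 0% = neutral control wells and -100% = mitoxantrone 10 µM positive control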

Structure (SMILES) | activity change, negative = cytotoxicity [%]
COc1ccccc1N1CCN(C2CCC(C)CC2)CC1 (stereo not drawn) | -4.57
O=C(NNc1c2ccccc2nc2ccccc12)c1ccc(O)cc1 | -17.1
COc1ccccc1OCc1ccc(C(=O)N(C)c2ccccc2)o1 | 23.6
O=C(NNc1cc(N2CCCC2)nc(N2CCCC2)n1)c1ccc([N+](=O)[O-])cc1 | -11.6
Cc1nc2ccc(S(=O)(=O)Nc3ccc(-c4nc5cccnc5s4)cc3)cc2s1 | 31.4
COc1ccccc1NS(=O)(=O)c1cc(NC(=O)CCNC(C)=O)ccc1C | 4.56
N=c1c(C(=O)NCC2CCCO2)cc2c(=O)n3ccccc3nc2n1Cc1ccc(Cl)cc1 (stereo not drawn) | 1.9
COc1ccccc1C1C2=C(CC(C)(C)CC2=O)N(CC(=O)O)C2=C1C(=O)CC(C)(C)C2 | 24.7
COc1cc(C(c2c(C(=O)O)[nH]c3ccccc23)c2c(C(=O)O)[nH]c3ccccc23)ccc1OCc1ccccc1 | -16.5
Nn1c(SCC(=O)N2CCCC2)nnc1-c1cccs1 | -3.98
COc1ccc(S(=O)(=O)N2CCCC2CNC(=O)C(=O)NC2CCCC2)cc1 (stereo not drawn) | -3.54
COc1ccc(Br)c(Cn2c(C)c(C(=O)NCc3ccc4c(c3)OCCO4)sc2=O)c1 | -13.7
O=c1c2ccccc2n(CC(O)CN2CCCCC2)c2ccccc12 (stereo not drawn) | -7.07
CCN1C=C(C(=O)OC)C(c2cccc(OC)c2OC)C(C(=O)OC)=C1 | -2.69
Cc1cccn2c(=O)c3cc(C(=O)NCc4ccco4)c(=N)n(CCc4ccccc4)c3nc12 | -5.68
C=CCn1c(=N)c(C#N)cc2c(=O)n3ccccc3nc21 | -9.32
O=C(CCc1c[nH]c2ccccc12)OCC(=O)c1ccccc1 | -12.4
O=C(Nc1ccc2c(c1)OCCO2)c1ccc(NC(=O)C2CCCO2)cc1 (stereo not drawn) | -0.148
Cc1cccn2c(=O)c(/C=C(\C#N)C(N)=O)c(Oc3ccccc3)nc12 | -7.72

Structure (SMILES) | activity change, negative = cytotoxicity [%]
CCOc1ccc2nc(NCCCNS(=O)(=O)c3ccc(F)cc3)c(C#N)cc2c1 | -10.3
CC(C)C(=O)Nc1sc2c(c1C(N)=O)CCN(Cc1ccccc1)C2 | 6.18
O=C(O)[C@@H]1CCCN1S(=O)(=O)c1cccc(S(=O)(=O)N2CCC[C@H]2C(=O)O)c1 | -7.09
N#Cc1ccc(OCC(=O)OCC(=O)N2CCc3ccccc32)cc1 | -5.79
Cc1cc(-c2nc3cccnc3s2)ccc1NS(=O)(=O)c1cccs1 | 2.17
COc1ccc(C2C(C#N)=C(N)Oc3cc(O)ccc32)cc1Cl (stereo not drawn) | 6.37
O=C(O)c1ccc(N2N=C(c3ccccc3)CC2c2ccccc2)cc1 (stereo not drawn) | -11.6
COCCCOc1cc(NCc2ccccc2)c2ncn(C(C)C)c2c1 | 0.369
O=c1oc2c(CN3CCCCC3)c(O)ccc2cc1-c1nc2ccccc2[nH]1 | -14.8
CC(C)c1ccc(/C=C2\Oc3c(ccc(O)c3CN3CCN(C)CC3)C2=O)cc1 | -6.47
Cn1c(=N)c(S(=O)(=O)c2ccccc2)cc2c(=O)n3ccccc3nc21 | -19.3
Cc1ccc(S(=O)(=O)Nc2ccc(Nc3ccccc3)cc2)cc1 | -16.6
CCOC(=O)c1c(C)n(C)c2ccc(OCC(O)CN3CCC(C)CC3)cc12 (stereo not drawn) | 12.2
CSc1ccc(Cn2c(C)c(C(=O)NCCC#N)sc2=O)cc1 | -0.568
COCCCn1c(=N)c(C(=O)NC2CCCCC2)cc2c(=O)n3ccccc3nc21 | 22.6
Cc1ccc2nc3c(cc(C(=O)NCc4ccccc4)c(=N)n3CCCn3ccnc3)c(=O)n2c1 | -6.07
O=C(CCCN1C(=O)CSc2ncccc21)N1CCN(Cc2ccccc2)CC1 | -10.1
O=c1oc2c(CN3CCN(CCO)CC3)c(O)ccc2cc1-c1ccccn1 | -3.28
C#CCOc1ccc(C2C(C#N)=C(N)Oc3cc(O)ccc32)cc1 (stereo not drawn) | 7.8
